The sample as a whole holds a higher share of hits than the screen did.
Menin-MLL TR inh: menin-MLL binding inhibition, Texas Red mutant peptide; Potency, µM (doses to about 61.6 µM), for inactives: at the top dose FP activity change, negative = inhibition, most hits filed as inhibitors; O00255; Menin + Texas Red MLL mutant peptide, fluorescence polarization; hit rate 0.23% among 270,000; active = well fitted inhibition curve with a large enough effect in the polarisation, with a control signal flat, not every such curve was filed as active; inconclusive = small, poorly fitted or top-dose-only effect, or effect the other way, or a change in a side signal; inactive = no such curve, though single readings can be large or run the other way; the % refers to the polarisation; note: potency is the fitted concentration of half-maximal effect; % of control where 0% means no effect
Target sequence (O00255 whole entry, looked up): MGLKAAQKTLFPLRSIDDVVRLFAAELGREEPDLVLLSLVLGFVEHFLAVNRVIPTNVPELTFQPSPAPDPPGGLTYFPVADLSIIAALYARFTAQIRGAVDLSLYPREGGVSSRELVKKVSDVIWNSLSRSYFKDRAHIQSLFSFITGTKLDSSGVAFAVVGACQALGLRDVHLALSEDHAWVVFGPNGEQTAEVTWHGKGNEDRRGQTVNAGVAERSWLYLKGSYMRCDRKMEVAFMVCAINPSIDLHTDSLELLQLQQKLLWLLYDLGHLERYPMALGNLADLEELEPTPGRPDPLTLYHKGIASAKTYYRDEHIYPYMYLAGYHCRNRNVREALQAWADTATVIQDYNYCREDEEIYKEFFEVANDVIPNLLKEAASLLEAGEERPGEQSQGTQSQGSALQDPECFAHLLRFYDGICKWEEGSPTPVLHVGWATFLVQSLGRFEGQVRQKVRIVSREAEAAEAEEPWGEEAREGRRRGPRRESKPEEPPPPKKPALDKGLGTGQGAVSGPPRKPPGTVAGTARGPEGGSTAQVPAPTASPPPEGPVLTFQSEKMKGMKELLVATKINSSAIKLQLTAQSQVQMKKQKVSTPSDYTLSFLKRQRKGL
p53 reactivator: re-activators of mutant p53 | H1299 p53-A138V BP100-luciferase reporter, luminescence, 24 h | Potency, µM (titrated, usually from 92.2 µM), without a hit: at the top dose activity change, positive = activation, most hits filed as activators | hit rate 0.063% among 320,000; active = well fitted activation curve with a large enough effect; inconclusive = small, poorly fitted or top-dose-only effect; inactive = no such curve, though single readings can be large or run the other way; note: potency is the fitted concentration of half-maximal effect; % of control where 0% means no effect; nearly all actives have a fitted effect of over 45% in size
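H1299 (p53-null), stable ts p53-A138V + BP100-Luc; 1000 cells/well, Opti-MEM/10% FBS; cpd 4 pt, 1:5; 24 h, 37 deg C, 5% CO2; detection reagent 10 min RT; luminescence.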
Menin MLL FP FL: menin-MLL binding inhibition, fluorescein peptide; AID 1766; Fluorescence polarization, fluorescein-MLL peptide displacement from menin; FP activity change, % at 61.4 µM; 290,000 tested, under 10 active; active = well fitted curve in the direction sought with a large enough effect in the polarisation, not every such curve was filed as active; inconclusive = small, poorly fitted or top-dose-only effect, or effect the other way, or a change in a side signal; inactive = no such curve, though single readings can be large or run the other way; the % refers to the polarisation; note: % of control where 0% means no effect
MLL CXXC-DNA inh: MLL CXXC-DNA interaction inhibition. Q03164. MLL-CXXC / FITC-HOXA9 DNA fluorescence polarization. Potency, µM (top dose mostly 115 µM), for the others: top-dose activity change, negative = inhibition, hits mostly inhibitors. hit rate 0.037% among 290,000; active = well fitted inhibition curve with a large enough effect in the polarisation, with a control signal flat, not every such curve was filed as active; inconclusive = small, poorly fitted or top-dose-only effect, or effect the other way, or a change in a side signal; inactive = no such curve, though single readings can be large or run the other way; the % refers to the polarisation; note: potency is the fitted concentration of half-maximal effect
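Purified MLL-CXXC (added from a 7 uM solution) was preincubated 5 min at ambient with pinned compounds in 50 mM Tris-HCl pH 7.5, 50 mM NaCl, 1 mM DTT, 0.05% BSA. Fluorescein-labeled HOX-A9 DNA (50 nM solution) followed, 30 min, then polarization read.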
ClpP mod: qHTS Assay for Activators of ClpP; ATP-dependent Clp protease proteolytic subunit (Bacillus subtilis (strain 168)), P80244; purified B. subtilis ClpP, FRET peptide cleavage, 20 min; AID 651965, 2013; hit rate 1.9% among 340,000; Potency, µM (top dose mostly 57.5 µM), without a hit: at the top dose activity change, negative = active; active = well fitted falling curve with a large enough effect; inconclusive = small, poorly fitted or top-dose-only effect; inactive = no such curve, though single readings can be large or run the other way; note: potency is the fitted concentration of half-maximal effect; the source files actives as falling curves though it sought activators and does not explain the sign; nearly all actives have a fitted effect of over 65% in size
Target sequence (P80244 whole entry, looked up): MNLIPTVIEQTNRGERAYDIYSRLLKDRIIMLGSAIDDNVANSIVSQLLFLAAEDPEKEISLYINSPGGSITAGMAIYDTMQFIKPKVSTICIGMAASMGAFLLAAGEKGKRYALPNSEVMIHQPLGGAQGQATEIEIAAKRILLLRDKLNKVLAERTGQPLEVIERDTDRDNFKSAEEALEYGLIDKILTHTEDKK
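Buffer: 100 mM Tris/HCl pH8, 100 mM KCl, 0.05% low protease BSA, 2.5% glycerol, 0.01% Tween-20. ClpP 10 microg/mL final; 20 min RT; delta FRET normalized to ADEP and DMSO controls.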
* marks the source's active call; other numbers are inactive results; ? = inconclusive; · = not tested or not shown; [ ] = dose if it differs, or a comment.

SMILES	Menin-MLL TR inh	p53 reactivator	Menin MLL FP FL	MLL CXXC-DNA inh	ClpP mod
CCN1CCN(C(=O)Nc2cccc3ccccc23)CC1	-2.4%	1.0%	2.0	-8.1%	11.2µM*
O=C(Cn1cc(SCc2ccc(F)cc2)c2ccccc21)N1CCOCC1	2.8%	28.2µM*	0.0	1.1%	2.82µM*
CC(C)C[C@H](NC(=O)CN(C)C(=O)[C@H](Cc1ccccc1)NC(=O)[C@H](Cc1ccccc1)NC(=O)[C@H](CCC(N)=O)NC(=O)[C@H](CCC(N)=O)NC(=O)[C@@H]1CCCN1C(=O)[C@H](CCCCN)NC(=O)[C@@H]1CCCN1C(=O)[C@@H](N)CCCN=C(N)N)C(=O)N[C@@H](CCS(C)(=O)=O)C(N)=O	1.5%	·	-5.5	·	·
CC(C)(C)C(=O)n1nc(-c2ccccc2)oc1=O	0.4%	7.0%	2.0	62.2%	31.6µM*
Cc1nc(NCc2ccco2)c2c3c(sc2n1)CCC3	10.7%	-4.1%	5.1	-5.4%	-1.6%
COCCN1CCN(c2cc(-c3ccccc3)nc3cc(-c4cccc(F)c4)nn23)CC1	21.8%	-9.2%	2.0	2.4%	25.1µM*
CCOC(=O)CCCNC(=O)N1CCc2nc(-c3ccc(OC)cc3C)c3c(c2C1)CO[C@@H](c1ccccc1)C3	-17.5%[11.7 µM]	·	0.8[11.7 µM]	·	·
CC1Cn2c(C(=O)NCc3ccccc3Cl)cc3cccc(c32)S1 (stereo not given)	·	·	·	·	28.2µM*
CCOC(=O)N1CCC2(CC1)CC(=O)c1c(ccc3oc(C(=O)O)c(C)c13)O2	-3.4%	9.2%	-0.9	-4.0%	35.5µM*
O=C(Nc1nncs1)c1cccc(S(=O)(=O)N2CCCC2)c1	30.3%	9.1%	7.7	-4.6%	-0.1%
Cn1nc(-c2cccnc2)nc2c(=O)n(C)c(=O)nc1-2	·	·	·	·	-1.9%
COc1cc2c(NC3CCN(C)CC3)nc(N3CCCN(C)CC3)nc2cc1OCCCN1CCOCC1	·	·	·	·	4.1%
Cc1ccc2[nH]c(-c3cccc(N)c3)cc2c1	?	?	-5.0	3.1%	15.8µM*
Cn1c(O)c(N=NC(=O)CNC(=O)c2ccccc2)c2ccccc21	·	-2.0%	·	23.7%	·
CCN1CCN(c2cc3c(nn2)Oc2ccccc2N3C)CC1	-7.5%	?	-0.2	2.2%	28.2µM*
CCC1CCCCN1CC(O)Cn1c2ccccc2n2c(=O)cc(C)c(C#N)c12 (stereo not given)	?	-8.4%	2.1	?	28.2µM*
O=C(Cc1ccccc1)Nc1nnc(-c2ccco2)o1	4.2%	2.4%	0.8	2.5%	·
COc1cc(N)c(N)cc1OC	·	·	·	·	-12.5%
COc1ccc(-c2cc(C(F)(F)F)nc(NC3CCCC3)n2)cc1OC	-17.2%	-6.2%	6.9	2.2%	35.5µM*
CC1CCCCN1C(=O)CSc1n[nH]c(-c2ccccc2Cl)n1 (stereo not given)	·	·	·	·	-0.8%
COc1ccc(C(=O)NCCc2sc(-c3cccc(F)c3)nc2C)cc1	·	·	·	·	4.3%
CCOc1ccc2nc(NC(=O)CCn3cccc3)sc2c1	-22.7%	14.2%	5.9	3.9%	-7.6%
O=c1oc(-c2ccccc2)nc2sc3c(c12)CCC3	?	?	-0.3	-1.7%	9.0%
Cc1cc(C(=O)NCCCn2ccnc2)sc1-c1ccccc1	-7.2%	-9.3%	1.9	12.0%	22.4µM*
CCOC(=O)c1ccccc1NC(=O)N1CCn2c(C)ccc2C1CC (stereo not given)	?	-12.2%	?	16.2%	?
SMILES	Menin-MLL TR inh	p53 reactivator	Menin MLL FP FL	MLL CXXC-DNA inh	ClpP mod
O=C(Cn1c(-c2cccs2)cc2cc(Cl)ccc21)N1CCN(c2ccccc2F)CC1	·	·	·	·	12.6µM*
O=C1CC(c2ccco2)CC2=C1C(c1ccccc1)n1nc(C(F)(F)F)nc1N2 (stereo not given)	?	-16.2%	10.7	-13.0%	25.1µM*
COc1cc2c(OC)cccc2cc1C(=O)O	-2.7%	6.9%	-0.6	-4.7%	15.8µM*
Cc1ccc(NC(=O)CN2C(=O)CSc3ccc(S(=O)(=O)N(C)C)cc32)c(C)c1	·	·	·	·	-1.2%
Cc1cc2nccc(/C=C/c3ccc(N(C)C)cc3)c2cc1C	·	·	·	·	-3.7%
O=C(Nc1nc(-c2ccc(S(=O)(=O)N3CCCC3)cc2)cs1)C1COc2ccccc2O1 (stereo not given)	10µM*	-10.5%	4.9	20.1%	-17.5%
COc1ccc(-c2ccnc3nc(N4CCOCC4)nn23)cc1	?	-5.8%	-0.6	-10.4%	15.8µM*
CCN(C)c1cc2c(c3c1ccn3C)C1CCC2C1 (stereo not given)	·	·	·	·	-8.9%
Nc1ccc2nc(-c3ccc(N)c(Cl)c3)[nH]c2c1	?	?	-1.1	19.4%	3.55µM*
COc1cccc(CC(NC(C)=O)C(=O)NC2CCN(c3nc(C)cc(C)c3C#N)CC2)c1OC (stereo not given)	-25.8%	-12.1%	4.4	2.8%	28.2µM*
C=C1C=C(C)n2ncc(C(=O)Nc3ccc(NC(C)=O)c(Cl)c3)c2N1	·	·	·	·	-0.4%
COc1ccc(-c2cc(C(=O)N3CC(C)CC(C)C3)c3ccccc3n2)cc1 (stereo not given)	·	2.2%	·	·	28.2µM*
CN1C(=S)SC(N(O)C(=O)Nc2cccc3ccccc23)C1(C)C (stereo not given)	-4.9%	5.6%	1.4	4.4%	31.6µM*
CCc1ccc(-n2nc(CO)c(C(=O)NCc3ccccc3OC)n2)cc1	·	·	·	·	-3.7%
COc1ccc(S(=O)(=O)NCC(c2ccco2)S(=O)(=O)c2cccs2)cc1F (stereo not given)	·	·	·	·	-0.9%
CCN(CC)C(=O)Cn1cc(C(=O)C(=O)NCc2cccs2)c2ccccc21	-2.0%	-2.0%	-9.6	2.5%	0.7%
CCN(CC)c1cc2c(cc1F)c(=O)c(S(=O)(=O)c1ccc(C)cc1)cn2Cc1ccc(F)cc1	·	·	·	·	12.6µM*
Nc1nc(-c2ccccc2)nc2sc3c(c12)CCCC3	?	?	5.2	1.0%	31.6µM*
Cc1cc(I)ccc1Nc1nc(NCCN2CCOCC2)nc(N2CCOCC2)n1	·	·	·	·	0.2%
CCOc1ccc(-n2cc(-c3ccccc3)c3c(NC4CCCC4)ncnc32)cc1	·	·	·	·	11.2µM*
CN(c1ncnc2c1c(-c1ccccc1)cn2-c1cccc(Cl)c1)C1CCCCC1	·	·	·	·	-17.9%
Cc1ccc(S(=O)(=O)N(CC(=O)Nc2ccc(Cl)c([N+](=O)[O-])c2)C2CCCCC2)cc1	-3.1%	11.0%	1.8	-20.4%	28.2µM*
CCCOC(=O)c1c(NC(=O)C2c3ccccc3Oc3ccccc32)sc2c1CCCC2	·	·	·	·	12.6µM*
Cc1nc(-c2cn[nH]c2)c2cc(C)oc2n1	-2.5%	-10.5%	3.2	10.2%	28.2µM*
CCOC(=O)COc1c(OC)cc(Cl)cc1C1Nc2ccccc2C(=O)N1c1ccccc1 (stereo not given)	-12.0%	-6.9%	0.4	2.4%	28.2µM*
COc1cc(CNCCSc2nnnn2C)ccc1OCc1ccccc1C	·	·	·	·	1.8%
CN1N/C(=C\c2ccccc2)N=C2C(=O)N(C)C(=O)N=C21	·	·	·	·	-2.0%
Cc1c(C(=O)NC2CCS(=O)(=O)C2)oc2ccccc12 (stereo not given)	-33.8%	3.1%	-10.5	-5.8%	1.4%
Oc1ccc2ccccc2c1CN1CCN(C/C=C/c2ccccc2)CC1	-28.5%	·	-6.2	31.9%	·
C=C1c2ccccc2O[C@H](C(=O)OCC)[C@@H]1C1CCCCC1 (tested in a mixture with another compound)	-13.8%[94.6 µM]	·	5.1[94.6 µM]	·	·

Screening data as filed in PubChem.
